Screening results from PubChem.
A selection: hits, their analogues and other compounds. The true share with any hit is near 2.9%.
Nrf2 ARE act: activates Nrf2 signaling; AREc32 ARE-luciferase reporter (MCF7-derived line), luminescence, 24 h; Potency, µM (top dose mostly 46.1 µM), inactives show top-dose activation, hits mostly activators; 410,000 tested, 0.31% active; AID 624171; also: % of control where 0% means no effect; nearly all actives have a fitted effect of over 65% in size
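ARE-driven firefly luciferase activity in AREc32 cells measured after a 24 hr compound exposure at 37 deg C, using Steady-Glo reagent and a 30 min room-temperature hold.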
ATXN2 expr inh: reduces ATXN2 reporter expression in HEK-293 cells. AID 1745845. 360,000 tested, 0.72% active. Potency, µM (highest dose often 57 µM), for inactives: top-dose activity change, negative = inhibition, actives largely listed as inhibitors. HEK-293 ATXN2-luciferase reporter, luminescence, 24 h; also: % is scaled to controls: 0 for no effect and ±100 for the full control effect; nearly all actives have a fitted effect of over 55% in size
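qHTS (up to 57 uM final) was run with 24 h compound exposure of reporter cells at 37 °C. Each well was multiplexed: SteadyGlo luminescence measured ATXN2-luciferase expression after a fluorogenic Gly-Phe-AFC viability readout (25 uM final).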
S2 tox: viability counter-screen for ATXN expression inhibitors. S2 cells (HEK-293 line with an ATXN2-luciferase reporter) viability, CellTiter-Fluor protease fluorescence, 24 h. Potency, µM (highest dose often 56.7 µM), most hits filed as cytotoxic. 400,000 tested, 0.49% active. AID 651635; also: nearly all actives have a fitted effect of over 40% in size
Nrf2 block: blocks Nrf2 signaling | A549 ARE-Fluc reporter, luciferase luminescence, 18-24 h | Potency, µM (highest dose often 46 µM), for the others: at the highest dose activity change, negative = inhibition, usual class: inhibitors | 360,000 tested, 2.1% active | AID 504444; also: % is scaled to controls: 0 for no effect and ±100 for the full control effect; nearly all actives have a fitted effect of over 60% in size
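Reporter: ARE-Fluc in A549. Exposure: 18-24 h, 37 °C, 5% CO2, 5% FBS OPTI-MEM. Readouts: fluorescent cytotoxicity (CellTiter-Fluor), then luminescent Nrf2 signal after BugLite.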
A549 tox: A549 cytotoxicity, counter-screen for Nrf2 inhibitors | A549 ARE-Fluc cells, CellTiter-Fluor viability, 18-24 h | Potency, µM (titrated, usually from 46 µM), without a hit: top-dose activity change, negative = cytotoxicity, hits mostly inhibitors | 390,000 tested, 0.16% active | AID 504648; also: % is scaled to controls: 0 for no effect and ±100 for the full control effect
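A549 ARE-Fluc cells in 5% FBS OPTI-MEM, 5000 cells/well, rested 2 h then exposed to compounds in concentration-response for 18-24 h at 37 °C. Viability by CellTiter-Fluor fluorescence (Ex 405/Em 525) after 30 min; luciferase luminescence (BugLite, 15 min, RT) read afterwards.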
Numbers without * were called inactive; i = inactive; ? = inconclusive; · = no result given; [ ] = dose if it differs, or a comment. Calls follow the shape of the dose curve; as a rule, active = well fitted curve in the direction sought with a large enough effect; inconclusive = small, poorly fitted or top-dose-only effect, or another doubt; inactive = no such curve, though single readings can be large; an effect the other way counts as inactive or inconclusive. Potency is read from the fitted curve at half-maximal effect.

SMILES	Nrf2 ARE act	ATXN2 expr inh	S2 tox	Nrf2 block	A549 tox
COC(CNC(=O)c1ccc2nc(-c3ccccc3)c(-c3ccccc3)nc2c1)OC	0%	-9%	i	16µM*	-15%
CC(C)c1cnn2c(NCc3ccccc3)cc(N[C@@H](CO)[C@H](O)CO)nc12	·	0.27µM*	·	·	·
CCN(c1ccccc1)S(=O)(=O)c1ccc(C(=O)Nc2cccc(C)n2)cc1	0%	-12%	i	18µM*	-18%
O=C(CCCN1C(=O)/C(=C/c2ccccc2Cl)SC1=S)N1CCOCC1	3%	-35%	i	-24%	-21%
O=C(O)CCC1CCC(c2cc(F)ccc2F)(S(=O)(=O)c2ccc(Cl)cc2)CC1 (configuration not stated)	·	25%	·	·	·
COc1cc(C2CC(=O)c3cnc(N4CCN(Cc5ccccc5)CC4)nc3C2)cc(OC)c1OC (configuration not stated)	0%	-21%	i	?	?
Nc1c(N2CCCC2)cc(Cl)c2nonc12	1%	-20%	i	16µM*	?
Cc1ccc2cccc(N=Cc3c(C)[nH]n(-c4ccccc4)c3=O)c2n1	11%	28µM*	i	-16%	-7%
COc1ccc(C2c3c(N)nc(CCCc4ccccc4)nc3Oc3ccc4ccccc4c32)cc1OC (configuration not stated)	·	·	·	-9%	-11%
Cc1cc(-c2ccc(S(=O)(=O)Nc3ccc(Cl)cc3C)cc2)on1	0%	·	·	21µM*	-9%
Cc1cc(C)cc(CSCC(=O)N/N=C/c2ccc(OCC(=O)NCc3ccco3)cc2)c1	4%	-18%	i	15µM*	-15%
CC(=O)Oc1cccc(/C=C2\Sc3ccccc3C2=O)c1	14µM*	12%	i	15%	1%
COc1ccc(/C=C2/SC(c3ccc(C)cc3)=NC2=O)cc1OC	15%	-4%	i	?	-1%
C/C(=N\Nc1ccc(Cl)c(C(=O)O)c1)c1ccccn1	0%	-14%	25µM*	?	-1%
O=C1CN(C(=O)c2ccc(Br)o2)C(c2ccc(F)cc2)c2cc(F)ccc2N1 (configuration not stated)	2%	-23%	i	16µM*	-19%
Cc1nn(CCC(=O)N2CCN(c3ccccc3F)CC2)c(C)c1S(=O)(=O)N1CCCC1	0%	·	·	·	3%
O=C1CSC2(C(=O)N(Cc3cccc(F)c3)c3ccccc32)N1c1cccc(C(F)(F)F)c1 (configuration not stated)	0%	?	?	23µM*	-14%
CN(C)/C=C/C(=O)c1ccc(Cl)c([N+](=O)[O-])c1	13µM*	-5%	i	3%	-11%
O=C1OC2(c3ccccc31)c1cc(Br)c(O)c(Br)c1Oc1c2cc(Br)c(O)c1Br	·	-2%	i	·	·
COc1ccccc1OCc1ccc(C(=O)Nc2ccccc2)cc1	-1%	·	·	6%	-4%
CCN[C@@H]1C[C@H](N)[C@@H](OC2OC(CN)=CCC2N)[C@H](O)[C@H]1O[C@H]1OC[C@](C)(O)[C@H](NC)[C@H]1O (some centres not stated)	·	-2%[0.709 µM]	i[0.575 µM]	·	·
O=C(Nc1ccc(S(=O)(=O)N2CCCCC2)cc1)C1CC(=O)N(c2ccc(Cl)cc2)C1 (configuration not stated)	1%	-15%	i	23µM*	?
O=CC1=C(c2ccccc2)Oc2ccccc2O1	0%	?	22µM*	11%	2%
O=C(NCc1cccc(Cl)c1)c1cc(COc2ccc3ncccc3c2)on1	4%	?	?	10µM*	-26%
Brc1cnc2nc(SCc3nc4ccccc4[nH]3)[nH]c2c1	8%	24µM*	i	8%	-5%
SMILES	Nrf2 ARE act	ATXN2 expr inh	S2 tox	Nrf2 block	A549 tox
Cc1ccsc1CN1CCc2nnc(CCNC(=O)c3ccc(F)cc3)n2CC1	·	·	i	·	·
Cc1cc(C(=O)NCC2CCC3(CCN(Cc4ccccc4C)CC3)O2)n(C)n1 (configuration not stated)	·	·	i	·	·
Cc1n(Cc2ccccc2)c2cc([N+](=O)[O-])ccc2[n+]1Cc1ccccc1	-1%	·	i	0%	3%
CCC12CCC3c4ccc(O)cc4CCC3C1CC(O)C2O (configuration not stated)	2%	-13%	i	-21%	3%
O=C(COc1cccnc1[N+](=O)[O-])N1CCC(Cc2ccccc2)CC1	3%	-12%	i	15µM*	2%
CCc1cccc(C)c1NC(=O)CSc1nnc(CCCOc2ccc(Cl)cc2Cl)n1C	4%	?	?	16µM*	-14%
CC(C)(C)n1nnnc1C(c1ccc(C(F)(F)F)cc1)N(Cc1ccccc1)Cc1ccco1 (configuration not stated)	-1%	-5%	?	15µM*	-27%
CCN(CC)c1nc(SCCOC(=O)Nc2ccccc2)nc(N(CC)CC)n1	3%	8%	i	21µM*	?
COc1ccc(OC)c(Nc2nc(N)nc(CCl)n2)c1	25%	-11%	?	-43%	-8%
Fc1cccc(F)c1/C=N/Nc1ccccn1	?	39%	i	?	8%
CCc1ccc(-n2c(SCc3ccccc3F)nc3[nH]ncc3c2=O)cc1	-2%	?	20µM*	·	17%
COc1ccc(C(=O)Nc2ccccc2-c2nnn(CC(=O)N3CCOCC3)n2)cc1	0%	-18%	i	3%	5%
COc1ccc(-c2noc(CCC(=O)Nc3cccc(C)c3)n2)cc1	0%	4%	i	?	-21%
CN(C)S(=O)(=O)c1cccc(NC(=O)c2cncc(Br)c2)c1	3%	16%	i	-4%	2%
CCOCCOC(=O)c1[nH]c2c(c1C)C(=O)CC(c1ccccc1)C2 (configuration not stated)	1%	-14%	?	?	-13%
Cc1ccccc1C(=O)Nc1ccc(C(=O)N2CCCC(N(C)C)c3ccccc32)cc1 (configuration not stated)	·	-20%	?	·	·
O=S(=O)(c1cccs1)N1CCN(c2ccnc3cc(Cl)ccc23)CC1	0%	?	i	?	?
Cc1ccc(Cc2c(-c3ccc(C)cc3)nc3cc(C)ccn23)cc1	2%	?	32µM*	·	·
CCCCn1c(SCc2ccc(C(=O)OC)o2)nc2cc(S(N)(=O)=O)ccc21	3%	-25%	i	16µM*	-9%
CCC[C@@]1(CCc2ccccc2)CC(O)=C([C@H](CC)c2cccc(NS(=O)(=O)c3ccc(C(F)(F)F)cn3)c2)C(=O)O1	·	·	i	·	·
